Molecules are shown by their SMILES. Where “and” joins values, the source holds several entries; their conditions need not be identical. Equal values may be shown once. Records with an inconclusive call do not appear. Calls of active or inactive are those of the source. How the source made its calls: active means hit-call score of the fitted dose curve at least 0.9, where 1 is the maximum; inconclusive means response in the unintended direction; inactive means score below 0.9.

The target of test [1] is human Phosphodiesterase 5 (PDE5), PDE5A (gene 8654) (UniProt O76074). Put plainly: NVS_ENZ_hPDE5: NovaScreen (NVS) Enzymatic Assay for human Phosphodiesterase 5 (PDE5) (AID 2283194). The essentials: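 Recombinant human PDE5 with specific substrate, read 1 h after dosing by fluorescence with electrophoretic mobility-shift separation of substrate and product. Initial single-concentration duplicate screen at 25 uM, actives followed in concentration series; loss of activity versus DMSO.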

The target of test [2] is human Phosphatase and Tensin Homolog (PTEN), PTEN (gene 5728) (UniProt P60484). Put plainly: NVS_ENZ_hPTEN: NovaScreen (NVS) Enzymatic Assay for human Phosphatase and Tensin Homolog (PTEN) (AID 2283203). The essentials:
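Cell-free recombinant human PTEN with fluorescent substrate; product separated by electrophoretic mobility shift and read by fluorescence 1 h after dosing. Primary screen in duplicate at 25 uM, actives followed in concentration series versus DMSO.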

Test [3] deals with Serine/threonine-protein phosphatase PP1-alpha catalytic subunit (Homo sapiens) (UniProt P62136). Put plainly: NVS_ENZ_hPPP1CA: NovaScreen (NVS) Enzymatic Assay for human Protein Phosphatase 1 Aatalytic subunit Alpha (PPP1CA) (AID 2283200). The essentials:
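Recombinant enzyme activity read by fluorescence with electrophoretic mobility shift separating substrate from product, 1.33 h after dosing; loss of signal vs DMSO baseline. Primary screen in duplicate at 25 uM; actives retested in concentration-response up to 50 uM.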

Test [4] concerns the target PPP2CA (gene 5515) (UniProt P67775). The experiment in a line: NVS_ENZ_hPPP2CA: NovaScreen (NVS) Enzymatic Assay for human Protein Phosphatase 2 Aatalytic subunit Alpha (PPP2CA) (AID 2283199). The method in brief: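 Recombinant human PPP2CA with fluorescent substrate; product separated from substrate by electrophoretic mobility shift, read 1.33 h after dosing. Duplicate single-point at 25 uM, then singleton concentration-response up to 50 uM; loss of signal versus DMSO.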

The target in test [5] is Tyrosine-protein phosphatase non-receptor type 11 (Homo sapiens) (UniProt Q06124). Put plainly: NVS_ENZ_hPTPN11: NovaScreen (NVS) Enzymatic Assay for human Protein Tyrosine Phosphatase Non-receptor Type 11 (PTPN11) (AID 2283202). The method in brief:
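Recombinant human PTPN11 activity on a fluorescent substrate, with substrate/product separated by electrophoretic mobility shift; read 0.5 h after dosing, loss of signal vs DMSO. Duplicate 25 uM screen, then concentration-response up to 50 uM.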

Sequence of PPP2CA (gene 5515) (P67775 whole entry, looked up): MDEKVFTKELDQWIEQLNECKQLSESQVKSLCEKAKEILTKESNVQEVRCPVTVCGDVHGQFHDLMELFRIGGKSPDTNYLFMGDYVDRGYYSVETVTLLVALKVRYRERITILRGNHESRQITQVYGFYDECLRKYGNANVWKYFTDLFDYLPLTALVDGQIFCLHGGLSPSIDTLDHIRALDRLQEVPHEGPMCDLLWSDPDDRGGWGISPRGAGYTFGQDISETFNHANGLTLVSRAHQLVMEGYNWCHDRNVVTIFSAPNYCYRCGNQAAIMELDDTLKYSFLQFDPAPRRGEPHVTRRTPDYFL
Sequence of human Phosphatase and Tensin Homolog (PTEN), PTEN (gene 5728) (P60484 whole entry, looked up): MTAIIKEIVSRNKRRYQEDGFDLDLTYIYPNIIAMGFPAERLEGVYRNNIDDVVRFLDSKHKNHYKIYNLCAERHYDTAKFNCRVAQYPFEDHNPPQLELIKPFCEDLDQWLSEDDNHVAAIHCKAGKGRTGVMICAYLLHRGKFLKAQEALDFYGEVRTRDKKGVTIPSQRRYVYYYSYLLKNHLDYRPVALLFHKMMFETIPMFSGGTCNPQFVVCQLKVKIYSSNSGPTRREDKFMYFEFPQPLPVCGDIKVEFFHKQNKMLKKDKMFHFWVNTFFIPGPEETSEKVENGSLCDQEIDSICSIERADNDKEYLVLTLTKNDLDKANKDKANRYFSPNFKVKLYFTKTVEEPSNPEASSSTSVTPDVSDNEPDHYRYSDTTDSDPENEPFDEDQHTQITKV
Sequence of Tyrosine-protein phosphatase non-receptor type 11 (Homo sapiens) (Q06124 whole entry, looked up): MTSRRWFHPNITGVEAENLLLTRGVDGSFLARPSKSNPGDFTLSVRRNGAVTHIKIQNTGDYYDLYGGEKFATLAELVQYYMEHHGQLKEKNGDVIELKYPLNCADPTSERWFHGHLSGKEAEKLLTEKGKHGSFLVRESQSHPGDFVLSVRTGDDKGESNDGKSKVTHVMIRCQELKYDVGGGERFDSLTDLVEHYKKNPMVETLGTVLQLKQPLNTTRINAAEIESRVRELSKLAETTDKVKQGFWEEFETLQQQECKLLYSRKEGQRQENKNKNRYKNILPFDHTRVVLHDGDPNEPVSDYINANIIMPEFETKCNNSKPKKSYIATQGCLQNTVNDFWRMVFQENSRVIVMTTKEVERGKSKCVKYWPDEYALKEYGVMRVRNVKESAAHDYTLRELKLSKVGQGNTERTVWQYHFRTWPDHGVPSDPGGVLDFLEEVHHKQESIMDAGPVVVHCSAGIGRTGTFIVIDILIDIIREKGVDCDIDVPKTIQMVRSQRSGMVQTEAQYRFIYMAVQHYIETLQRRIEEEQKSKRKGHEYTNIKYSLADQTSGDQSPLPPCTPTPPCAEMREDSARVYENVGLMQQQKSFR
Sequence of Serine/threonine-protein phosphatase PP1-alpha catalytic subunit (Homo sapiens) (P62136 whole entry, looked up): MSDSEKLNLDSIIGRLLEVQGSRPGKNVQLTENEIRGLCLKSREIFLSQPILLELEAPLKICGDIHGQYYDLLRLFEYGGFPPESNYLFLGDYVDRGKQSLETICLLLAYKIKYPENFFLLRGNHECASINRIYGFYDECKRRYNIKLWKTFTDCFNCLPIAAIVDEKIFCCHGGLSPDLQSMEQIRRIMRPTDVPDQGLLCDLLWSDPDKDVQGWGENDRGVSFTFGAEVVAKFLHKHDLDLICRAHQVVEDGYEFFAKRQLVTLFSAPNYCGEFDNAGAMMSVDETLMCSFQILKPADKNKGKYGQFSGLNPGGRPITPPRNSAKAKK

Turning to `CCCCNC(=O)n1c(NC(=O)OC)nc2ccccc21`, the compound was called inactive in test [1].

Turning to `CON(C)C(=O)Nc1ccc(Cl)c(Cl)c1`, in test [1], the AC50 is 7.19 µM (active) and 9.03 µM (active). The outcome in test [2] was inactive.

Regarding `Oc1ccccc1-c1ccccc1`, the result in test [3] was inactive.

Consider `COc1nc(C)nc(NC(=O)NS(=O)(=O)c2ccccc2Cl)n1`, for which the compound was classed as inactive in test [4].

With `CCNc1nc(Cl)nc(NC(C)C)n1`, the AC50 in test [1] was 4.96 µM (active) and 8.17 µM (active).

`Cc1ccc(-c2c(Cl)nc(C#N)n2S(=O)(=O)N(C)C)cc1`: in test [1], the AC50 was 11.7 µM (active). Besides, in test [2], the compound was classed as inactive.

`COc1ccc(C(c2ccc(OC)cc2)C(Cl)(Cl)Cl)cc1`: the call in test [5] was inactive.

By AC50 is commonly meant the midpoint of the concentration-response curve, whichever way the signal moves.

The values above are taken from PubChem BioAssay (EPA / NIEHS).
